Laboratory results from PubChem BioAssay.
Active and inactive are the calls of the source.

Experiments:
[1] = optical density shifts of acrAB sulA E. coli – strain DRC41, OD650, 48 h, E. coli filamentation inducer project, primary screen (AID 1152); conditions: higher = more signal, called active from +8 up or from −8 down;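 note: E. coli MC1000 strain DRC41 lacking acrAB efflux pump and sulA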
[2] = probe aLefty1 binding on compound microarray – biochemical, small-molecule microarray, 635/667 nm fluorescence, primary screen (AID 1153); conditions: higher = more signal;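 note: score merges spot fluorescence with signal-to-noise ratio from the scanned slide images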
[3] = plasmodial surface anion channel blockers, osmotic lysis – cell-based, P. falciparum Indochina, OD700, 1 h, primary screen (AID 1154); conditions: P. falciparum Indochina infected RBC osmotic lysis, higher = more signal, called active from +8 up or from −8 down
[4] = plasmodial surface anion channel blockers, osmotic lysis – cell-based, P. falciparum Indochina, OD700, 2 h, primary screen (AID 1155);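 note: lysis reports solute entry through the parasite surface anion channel PSAC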; conditions: P. falciparum Indochina infected erythrocytes, higher = more signal, called active from +8 up or from −8 down
[5] = changes in parasitized red cell lysis, either direction – P. falciparum Indochina, OD700, 3 h, PSAC antagonist project, primary screen (AID 1156); conditions: P. falciparum-infected erythrocytes, osmotic lysis, higher = more signal, called active from +8 up or from −8 down
[6] = plasmodial surface anion channel blockers, osmotic lysis – cell-based, P. falciparum Indochina, OD700, 18 h, primary screen (AID 1157); conditions: P. falciparum Indochina infected erythrocytes, osmotic lysis OD700, 18 h; higher = more signal, called active from +8 up or from −8 down
[7] = S6 kinase pathway phospho-S6 level changes – cell-based, A549, cytoblot, luminescence, serum-stimulated, primary screen (AID 1158); conditions: 5 h, higher = more signal;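 note: serum-stimulated A549 lung adenocarcinoma cells; signal is phosphorylated S6 detected by cytoblot immunostaining with HRP secondary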
[8] = molecular target: NADPH oxidase 2 (Homo sapiens) (UniProt P04839); test: compounds shifting NOX2 Amplex Red fluorescence – cell-based, HEK293-NOX2, PMA-stimulated, NOX inhibitor project, primary screen (AID 1159); conditions: 45 min, higher = more signal, called active from +8 up or from −8 down; note: test concentration not given here
[9] = molecular target: NADPH oxidase 4 (Homo sapiens) (UniProt Q9NPH5); test: compounds shifting NOX4 Amplex Red fluorescence – cell-based, HEK293-NOX4, tetracycline-induced, NOX inhibitor project, primary screen (AID 1160); conditions: HEK293-NOX4, Amplex Red H2O2 fluorescence, 45 min; higher = more signal, called active from +8 up or from −8 down
[10] = molecular target: NADPH oxidase 5 (Homo sapiens) (UniProt Q96PH1); test: compounds shifting NOX5 Amplex Red fluorescence – cell-based, HEK293-NOX5, NOX inhibitor project, primary screen (AID 1161); conditions: HEK293-NOX5, ionomycin, 45 min, higher = more signal
NADPH oxidase 5 (Homo sapiens), sequence (Q96PH1 whole entry, looked up): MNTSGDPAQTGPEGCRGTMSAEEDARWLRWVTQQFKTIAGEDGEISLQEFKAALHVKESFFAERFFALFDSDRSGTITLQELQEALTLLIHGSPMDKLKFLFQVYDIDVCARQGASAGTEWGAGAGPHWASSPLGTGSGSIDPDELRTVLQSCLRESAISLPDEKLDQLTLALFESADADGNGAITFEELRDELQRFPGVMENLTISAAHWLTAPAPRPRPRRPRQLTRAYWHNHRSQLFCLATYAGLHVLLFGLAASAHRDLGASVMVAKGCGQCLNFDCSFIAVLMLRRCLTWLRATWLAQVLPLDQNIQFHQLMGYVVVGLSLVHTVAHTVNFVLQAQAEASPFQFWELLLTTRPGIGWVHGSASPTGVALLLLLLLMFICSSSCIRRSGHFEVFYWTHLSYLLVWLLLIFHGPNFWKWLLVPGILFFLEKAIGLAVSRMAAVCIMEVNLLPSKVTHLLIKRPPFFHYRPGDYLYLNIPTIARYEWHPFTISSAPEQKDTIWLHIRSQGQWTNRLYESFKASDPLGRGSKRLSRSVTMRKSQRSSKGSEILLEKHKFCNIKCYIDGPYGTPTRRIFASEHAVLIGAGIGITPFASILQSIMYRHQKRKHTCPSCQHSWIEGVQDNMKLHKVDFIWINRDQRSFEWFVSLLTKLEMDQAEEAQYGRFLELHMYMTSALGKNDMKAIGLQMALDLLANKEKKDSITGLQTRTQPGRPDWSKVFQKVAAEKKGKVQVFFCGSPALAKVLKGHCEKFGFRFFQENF

NADPH oxidase 4 (Homo sapiens), sequence (Q9NPH5 whole entry, looked up): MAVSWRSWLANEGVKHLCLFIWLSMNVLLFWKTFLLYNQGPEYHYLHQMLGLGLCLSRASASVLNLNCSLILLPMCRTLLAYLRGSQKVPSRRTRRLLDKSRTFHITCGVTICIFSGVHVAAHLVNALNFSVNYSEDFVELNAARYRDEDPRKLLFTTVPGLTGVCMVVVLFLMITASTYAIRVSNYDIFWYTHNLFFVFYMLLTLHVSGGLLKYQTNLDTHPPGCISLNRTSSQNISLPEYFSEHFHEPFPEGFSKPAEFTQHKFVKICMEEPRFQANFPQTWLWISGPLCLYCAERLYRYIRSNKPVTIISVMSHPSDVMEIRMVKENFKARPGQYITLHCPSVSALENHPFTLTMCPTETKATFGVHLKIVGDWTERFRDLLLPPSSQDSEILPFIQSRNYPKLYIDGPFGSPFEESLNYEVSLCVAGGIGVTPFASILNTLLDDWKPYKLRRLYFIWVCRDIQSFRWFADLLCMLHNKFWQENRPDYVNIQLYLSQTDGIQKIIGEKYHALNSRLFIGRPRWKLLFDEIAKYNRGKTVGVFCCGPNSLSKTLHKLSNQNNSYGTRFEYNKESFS
NADPH oxidase 2 (Homo sapiens), sequence (P04839 whole entry, looked up): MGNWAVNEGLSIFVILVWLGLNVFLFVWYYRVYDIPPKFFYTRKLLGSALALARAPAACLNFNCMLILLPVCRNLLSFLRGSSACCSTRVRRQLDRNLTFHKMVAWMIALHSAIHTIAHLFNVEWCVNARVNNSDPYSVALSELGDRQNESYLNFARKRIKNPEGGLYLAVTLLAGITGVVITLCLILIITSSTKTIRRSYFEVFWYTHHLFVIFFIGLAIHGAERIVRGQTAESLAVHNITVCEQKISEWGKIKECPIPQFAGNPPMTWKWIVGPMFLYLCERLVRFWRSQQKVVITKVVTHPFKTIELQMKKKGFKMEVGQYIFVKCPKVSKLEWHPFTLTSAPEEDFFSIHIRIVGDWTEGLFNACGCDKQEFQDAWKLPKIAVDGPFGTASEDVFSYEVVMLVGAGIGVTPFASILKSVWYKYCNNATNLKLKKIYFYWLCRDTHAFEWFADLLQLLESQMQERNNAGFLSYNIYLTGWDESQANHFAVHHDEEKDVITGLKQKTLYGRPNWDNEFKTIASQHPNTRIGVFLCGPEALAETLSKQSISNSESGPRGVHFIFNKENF

Row | Compound | z-score [1] | composite z-score [2] | z-score [3] | z-score [4] | z-score [5] | z-score [6] | z-score [7] | z-score [8] | z-score [9] | z-score [10]
1 | COc1cc2c(cc1O)C(c1cccs1)N(C)CC2 (stereo not given) | 0.158 (inactive) | -0.103 | 4.23 (inactive) | 1.17 (inactive) | -0.0863 (inactive) | 0.352 (inactive) | -0.331 | -4.66 (inactive) | -2.71 (inactive) | -2.33
2 | C=CC[C@@]1(C(=O)NCCN2CCOCC2)N=C(c2ccc(OCCCO)cc2)O[C@@H]1c1ccccc1N=[N+]=[N-] | 0.301 (inactive) | 0.144 | 31.2 (active) | 31.8 (active) | 2.48 (inactive) | 2.95 (inactive) | -0.291 | -1.67 (inactive) | 0.0137 (inactive) | -1.73
3 | O=C1N[C@@H](Cc2ccccc2)C(=O)N2[C@@H]1C[C@@H](C(=O)O)[C@H]2c1cccc(OCCO)c1 | 0.931 (inactive) | 0.0903 | 6.39 (inactive) | 1.12 (inactive) | -2.03 (inactive) | 0.375 (inactive) | 1.17 | -2.21 (inactive) | -2.89 (inactive) | -0.102
4 | CCOC(=O)C[C@H]1[C@H](OC(=O)c2ccccc2-c2ccccc2)[C@@H](NC(=O)CC(C)C)c2cc(OCCCO)ccc2N1C(=O)Cc1ccc(OC)cc1 | -0.892 (inactive) | -0.0094 | 2.71 (inactive) | 0.317 (inactive) | 0.587 (inactive) | 0.207 (inactive) | 0.633 | -0.234 (inactive) | 1.21 (inactive) | -0.33
5 | COc1ccc([C@H]2OC[C@@H]3C[C@@H](Cc4ccccc4)C(=O)N32)cc1 | -0.783 (inactive) | 0.25 | 2.1 (inactive) | 0.0371 (inactive) | -0.59 (inactive) | 0.308 (inactive) | -0.597 | 1.25 (inactive) | 0.524 (inactive) | -0.604
6 | CC(=O)NCCCC[C@@H]1NC(=O)[C@H]2C[C@@H](C(=O)NCCCCCCNC(=O)CS)[C@@H](c3ccc(O)cc3)N2C1=O | 0.0783 (inactive) | 0.132 | 4.2 (inactive) | 0.507 (inactive) | 3.45 (inactive) | 0.301 (inactive) | -0.371 | 0.294 (inactive) | -0.187 (inactive) | 0.673
7 | C[N+](C)(C)CCCCNC(=O)[C@H]1C[C@H]2C(=O)N3CCC[C@H]3C(=O)N2[C@H]1c1cccc(OCCO)c1 | 0.364 (inactive) | 0.0861 | 3.34 (inactive) | 0.503 (inactive) | -0.78 (inactive) | 0.277 (inactive) | -0.555 | -1.52 (inactive) | 0.00366 (inactive) | -1.41
8 | CN1C(=O)C2C=CC(C(O)c3ccccc3)N(N(c3ccccc3)c3ccccc3)C2C1=O (stereo not given) | -0.84 (inactive) | 0.267 | 0.581 (inactive) | 0.693 (inactive) | -0.284 (inactive) | 0.9 (inactive) | -0.809 | -1.19 (inactive) | -0.586 (inactive) | 0.121
9 | CC(=O)n1cc(C(O)C2C=CC3C(=O)N(c4ccccc4)C(=O)C3N2Nc2ccc([N+](=O)[O-])cc2)c2ccccc21 (stereo not given) | -1.2 (inactive) | 0.272 | 17 (active) | 3.57 (inactive) | 1.13 (inactive) | 0.954 (inactive) | -0.75 | -0.808 (inactive) | -2.56 (inactive) | -1.91
10 | O=C1c2ccccc2[C@](Cc2ccccc2I)(C(=O)NCCN2CCOCC2)[C@H](c2ccc(CO)cc2)N1Cc1ccccc1Cl | 0.065 (inactive) | 0.559 | 11.7 (active) | 1.47 (inactive) | 1.01 (inactive) | 0.818 (inactive) | -0.0261 | -0.136 (inactive) | 0.707 (inactive) | 0.608
11 | O=C1C2C=CC(C(O)Cc3ccccc3)N(n3cnnc3)C2C(=O)N1Cc1ccccc1 (stereo not given) | -1.07 (inactive) | 0.333 | 1.78 (inactive) | 1.06 (inactive) | 1.04 (inactive) | 0.587 (inactive) | -0.309 | -0.112 (inactive) | -1.69 (inactive) | -1.36
12 | O=C(CS)NCCCCCCNC(=O)[C@@H]1C[C@@H]2C(=O)NCC(=O)N2[C@@H]1c1cccc(OCCO)c1 | 0.74 (inactive) | -0.887 | 3.29 (inactive) | 0.156 (inactive) | 2.38 (inactive) | 0.104 (inactive) | 0.59 | 1.54 (inactive) | 0.845 (inactive) | 0.711
13 | CCOC(=O)C[C@H]1[C@H](OC(=O)c2ccc(C(=O)c3ccccc3)cc2)[C@@H](NC(=O)c2ccc3ccccc3n2)c2cc(OCCCO)ccc2N1C(=O)c1ccccc1 | -0.983 (inactive) | -0.0683 | 0.839 (inactive) | -0.136 (inactive) | -0.883 (inactive) | -0.232 (inactive) | -0.322 | 0.34 (inactive) | 1.06 (inactive) | 1.2
14 | CCCC#C[Si](O[C@H](CC)c1cn(Cc2cccc(Cl)c2)nn1)(C(C)C)C(C)C | 1.68 (inactive) | 0.171 | 0.131 (inactive) | 0.659 (inactive) | -0.871 (inactive) | 0.283 (inactive) | -0.131 | 0.041 (inactive) | 0.076 (inactive) | 0.842
15 | O=C(NCCN1CCOCC1)[C@@H]1c2ccccc2C(=O)N(C2CCCCC2)[C@H]1c1ccc(CO)cc1 | -0.306 (inactive) | -0.007 | 3.9 (inactive) | 1.22 (inactive) | 1 (inactive) | 0.403 (inactive) | 0.227 | 0.822 (inactive) | 1.3 (inactive) | 0.579
16 | CC1(C)C2C=C(C(O)C3C=CC4C(=O)NC(=O)C4N3Nc3ccc(Cl)cc3Cl)C[C@@H]1C2 (stereo not given in full) | -4.41 (inactive) | 0.265 | 3.33 (inactive) | 0.916 (inactive) | -2.43 (inactive) | 1.19 (inactive) | -1.38 | -0.197 (inactive) | -5.57 (inactive) | -3.46
17 | COC(=O)C(CC#Cc1ccc2c(c1)[C@]1(C(=O)N2)[C@H](c2ccc(OCCO)cc2)N2[C@H](c3ccccc3)[C@H](c3ccccc3)OC(=O)[C@H]2[C@@H]1C(=O)Nc1nc2ccccc2s1)C(=O)OC | 1.99 (inactive) | -0.0611 | 4.42 (inactive) | 1.76 (inactive) | 0.66 (inactive) | 1.82 (inactive) | -0.206 | 1.18 (inactive) | 0.786 (inactive) | 1.03
18 | O=C(c1ccccc1)N1Cc2ccccc2C[C@@]2(COC(c3ccc(OCCCO)cc3)=N2)C1=O | -0.298 (inactive) | 0.39 | 15.2 (active) | 1.26 (inactive) | 4.66 (inactive) | 0.498 (inactive) | -0.107 | 0.137 (inactive) | -0.302 (inactive) | -0.983
19 | C=CC[C@]1(C(=O)NCc2ccccc2)N=C(c2ccc(OCCCO)cc2)O[C@H]1c1ccccc1N=[N+]=[N-] | 0.0858 (inactive) | 0.222 | 31.8 (active) | 27.1 (active) | 3.46 (inactive) | 6.96 (inactive) | 0.0617 | -1.8 (inactive) | 0.721 (inactive) | -0.0713
20 | COCCOC(=O)N1C(=O)[C@@]2(c3cc(C#CCNC(N)=O)ccc31)[C@H](C(=O)N1CCN(c3ncccn3)CC1)[C@H]1C(=O)O[C@H](c3ccccc3)[C@H](c3ccccc3)N1[C@@H]2c1ccc(OCCO)cc1 | -0.492 (inactive) | 0.267 | 6.11 (inactive) | 1.93 (inactive) | 1.26 (inactive) | 0.778 (inactive) | -0.319 | 1.64 (inactive) | 0.971 (inactive) | -0.121
21 | COC(=O)[C@@]1(Cc2ccc(OC)cc2)[C@H]2c3cc(C(=O)N4CCCC4)n(Cc4ccc(C)c(F)c4F)c3C[C@H]2CN1C(=O)c1ccccc1 | -0.548 (inactive) | 0.378 | 3.76 (inactive) | 0.233 (inactive) | 0.894 (inactive) | 1.08 (inactive) | 0.105 | 0.705 (inactive) | 1.23 (inactive) | -3.41
22 | Cc1ccc(S[C@]2(C(=O)NCCCN(C)C)CC(=O)N(Cc3cc(C(F)(F)F)cc(C(F)(F)F)c3)[C@@H]2c2ccc(CO)cc2)cc1 | -0.48 (inactive) | -0.506 | 1.24 (inactive) | 0.0808 (inactive) | -0.0534 (inactive) | 0.327 (inactive) | 1.11 | -0.373 (inactive) | 0.414 (inactive) | 0.942
23 | COCC(=C=CC[C@@H](O)c1cccc(OCCO)c1)C[C@@H](O)c1ccccn1 | 0.335 (inactive) | 0.0903 | 12 (active) | 1.42 (inactive) | 0.97 (inactive) | 0.675 (inactive) | -0.613 | 1.96 (inactive) | 0.744 (inactive) | 0.254
24 | O=C1C[C@]2(c3ccc([N+](=O)[O-])cc3)C(=O)N(CC(F)(F)F)c3cc(CO)ccc3[C@H]2N1C1CCCCC1 | 0.983 (inactive) | -0.233 | -0.524 (inactive) | 0.345 (inactive) | 0.503 (inactive) | 0.133 (inactive) | -0.116 | -0.502 (inactive) | 0.00678 (inactive) | 0.428
25 | C=CCOC(=O)[C@@H]1[C@H]2C(=O)O[C@H](c3ccccc3)[C@H](c3ccccc3)N2[C@H](c2ccc(OCCOC(=O)[C@@H]3C[C@@H]4C(=O)NCC(=O)N4[C@@H]3c3ccc(O)cc3)cc2)[C@@]12C(=O)Nc1ccc(I)cc12 | 0.0692 (inactive) | -0.404 | 0.894 (inactive) | 0.553 (inactive) | 1.58 (inactive) | 0.398 (inactive) | 0.0971 | 1.46 (inactive) | 0.978 (inactive) | 1.35
26 | COc1ccc([Si](C)(C)[C@@H]2[C@@H](CC(=O)N3CCC[C@H]3CO)O[C@]3(C(=O)N(c4ccccc4)c4ccccc43)[C@H]2C)cc1 | 2.66 (inactive) | -0.0718 | 0.616 (inactive) | -0.748 (inactive) | 1.1 (inactive) | -1.44 (inactive) | 0.499 | 2.54 (inactive) | 1.74 (inactive) | 2.4
